Sampled rows, rich in hits. Any-hit rate of the full collection: about 18%.
DT40 TDP1 no CPT: qHTS for Inhibitors of human tyrosyl-DNA phosphodiesterase 1 (TDP1): qHTS in cells in absence of CPT. DT40 Tdp1-/- hTDP1 cells, no CPT, ATP luminescence, 48 h. 420,000 compounds, 15% hits. AID 686978, 2013. Potency, µM (top dose mostly 46.2 µM), for inactives: top-dose activity change, negative = growth inhibition, actives largely listed as inhibitors; further: nearly all actives have a fitted effect of over 55% in size
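DT40 Tdp1-/-;hTDP1 cells, no CPT (DMSO vehicle only), 400 cells/well; compounds pin-transferred; ≥48 hr, 37 °C; CellTiter-Glo 30 min RT dark, luminescence read.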
VDR inhibitor: inhibitors of human vitamin D receptor. P11473. Potency, µM, without a hit: max response, negative = inhibition, most hits filed as inhibitors. 400,000 compounds, 0.93% hits. VDR-SRC2-3 peptide fluorescence polarization, 2 h
Target sequence (P11473 whole entry, looked up): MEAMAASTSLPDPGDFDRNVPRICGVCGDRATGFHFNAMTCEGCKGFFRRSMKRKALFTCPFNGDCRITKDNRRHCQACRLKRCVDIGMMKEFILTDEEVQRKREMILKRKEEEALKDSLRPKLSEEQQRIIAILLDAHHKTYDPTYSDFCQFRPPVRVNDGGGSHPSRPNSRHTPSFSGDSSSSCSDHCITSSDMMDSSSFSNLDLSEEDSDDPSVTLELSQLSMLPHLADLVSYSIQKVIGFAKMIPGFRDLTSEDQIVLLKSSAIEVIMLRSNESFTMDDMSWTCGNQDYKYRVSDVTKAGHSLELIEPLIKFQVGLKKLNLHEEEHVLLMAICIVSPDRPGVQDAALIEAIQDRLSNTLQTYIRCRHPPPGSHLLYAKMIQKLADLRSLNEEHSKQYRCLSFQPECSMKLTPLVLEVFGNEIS
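Two reagent solutions held at 4 deg C in the dark were dispensed, compounds pinned at 23 nl, and the mixture incubated 2 h at room temperature. Read-out: fluorescence polarization of VDR–SRC2-3 peptide binding.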
KAT2A inh: blocks human GCN5L2 histone acetyltransferase. 390,000 compounds, 0.21% hits. GCN5L2 HAT assay, ThioGlo1 CoA-SH fluorescence. Potency, µM (top dose mostly 58.9 µM), without a hit: at the top dose activity change, negative = inhibition, usual class: inhibitors. Q92830
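GCN5L2 (20nM final) in 50mM HEPES, 0.1mM EDTA pH 7.5, 0.01% Tween-20 was preincubated 15 min at room temperature with compound, then given ThioGlo1 (50uM), H3(1-25) peptide (75uM) and acetyl-CoA (70uM); CoA-thiol fluorescence (Ex340/Em540) was read at 0 and 20 min.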
TDP1 cell CPT: DT40-hTDP1 cell growth loss with CPT; chicken DT40 Tdp1-/-;hTDP1 cells + 20 nM CPT, ATP luminescence, 48 h; Potency, µM (highest dose often 46.2 µM), inactives show at the top dose activity change, negative = growth inhibition, most hits filed as inhibitors; 420,000 compounds, 12% hits; further: nearly all actives have a fitted effect of over 55% in size
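Cell growth measured by CellTiter-Glo luminescence after a minimum 48 h, 37 C compound exposure with 20 nM CPT in Tdp1-knockout DT40 cells stably expressing hTDP1, seeded 400/well; qHTS titration format.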
PLK1 PBD block: inhibitors of human PLK1 polo-box domain binding | Plk1 PBD binding of FITC phosphopeptide, fluorescence polarization | Potency, µM, for inactives: max response, negative = inhibition, most hits filed as inhibitors | 360,000 compounds, 2.8% hits; further: series mostly up to about 57 µM; nearly all actives have a fitted effect of over 65% in size
TDP1 inh: TDP1 (human) enzyme inhibition. Q9NUW8. recombinant TDP1, AlphaScreen DNA substrate cleavage. Potency, µM (series often up to 130 µM), for the others: at the highest dose activity change, negative = inhibition, hits mostly inhibitors. 350,000 compounds, 0.28% hits. AID 485290; further: nearly all actives have a fitted effect of over 40% in size
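Compounds were preincubated with Tdp1 (1 nM final) for 15 min at room temperature before substrate (15 nM final) started a 5 min reaction; beads (10 ug/ml final) were then added for 10 min before AlphaScreen detection.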
The depositor's hits bear a star; ? = inconclusive; nt = no result given; ! = not confirmed by another sample; [ ] = another dose, or the depositor's remark. The call rests on the fitted dose curve; in most records, active means well fitted curve in the direction sought with a large enough effect; inconclusive means small, poorly fitted or top-dose-only effect, or another doubt; inactive means no such curve, though single readings can be large; an effect the other way counts as inactive or inconclusive. On the % scale 0 is the no-effect control and ±100 the full control effect; potency means the concentration at half of the fitted maximal effect.

SMILES | DT40 TDP1 no CPT | VDR inhibitor | KAT2A inh | TDP1 cell CPT | PLK1 PBD block | TDP1 inh
CCOC(=O)c1c(C)[nH]c(C(=O)N2CCN(c3ccc(OC)cc3)CC2)c1C | ? | 11% | 1% | -5% | -8% | 3%
Cc1cccc(NC(=O)Cn2c(=O)n(Cc3ccccc3)c(=O)c3sc4ccccc4c32)c1 | -18% | -8% | -13% | -13% | nt | 0%
CCc1ccc(CN2CCC(Oc3ccc(C(=O)N4CCCC4)cc3)CC2)cc1 | ? | -13% | -1% | 18µM* | -4% | 4%
Cc1ccc(NC2SC(=O)N(Cc3cccc(C(=O)O)c3)C2=O)c(C)c1 (stereo unspecified) | 12% | 91% | -2% | -7% | ? | nt
COc1cccc(C(C)NC(=O)Nc2ccccc2Cl)c1 (stereo unspecified) | ? | -7% | 4% | 21µM* | -14% | -2%
COc1ccc(C2/C=C\CN(C(=O)c3ccc(C)cc3)[C@H](Cc3ccccc3)C(=O)N2Cc2ccc(F)cc2)cc1 (stereo partly specified) | 5.8µM* | 1% | 1% | 4.6µM* | 0% | 4%
c1ccc(-c2n[nH]c3c2oc2ccccc23)cc1 | nt | 4% | 2% | nt | nt | 4%
CCOc1ccccc1C(=O)Nc1ccc(S(=O)(=O)N2CCN(C)CC2)cc1 | -15% | -2% | 0% | ? | 2% | 0%
O=c1nc2ccccc2c2n1CC(CN1CCN(c3ccccc3)CC1)N2 (stereo unspecified) | -6% | 10% | -5% | 7% | nt | 6%
O=C1c2ccccc2C(=O)c2c(NCCc3ccc(O)cc3)ccc(NCCc3ccc(O)cc3)c21 | nt | 1% | -19% | nt | nt | nt
COc1ccccc1NC(=S)NCCc1c[nH]c2ccccc12 | 18µM* | -17% | 4% | 15µM* | 3.4µM* | 4%
COc1ccc(Cl)cc1NC(=O)Cn1nnc2sc3c(c2c1=O)CCC(C(C)(C)C)C3 (stereo unspecified) | ? | 4% | -10% | ? | nt | 2%
O=C1N=C(N2CCOCC2)S/C1=C/c1ccc(-c2ccc(F)cc2)o1 | 21µM* | -5% | 22µM* | ? | -4% | 0%
COc1ccc(C(=O)NCC2Cc3cccc(-c4ccc(S(C)(=O)=O)cc4)c3O2)c(OC)n1 (stereo unspecified) | -9% | nt | nt | 10%[9.04 µM] | nt | nt
Cc1cc(C)cc(Oc2c(C(F)(F)F)oc3cc(OCC(=O)NC4CCCCC4)ccc3c2=O)c1 | ? | 15% | -8% | -8% | nt | nt
CCC1CN(C(=O)NCc2ccc(C)cc2)c2cc(C)ccc2O1 (stereo unspecified) | 15µM*! | -4% | ? | 23µM* | 4% | 5%
CSc1ccc(CN2CCC(CO)(Cc3ccc(Cl)cc3)CC2)cc1 | 18µM* | -10% | -12% | ? | -7% | 6%
CC(=O)c1cccc(NC(=O)CCS(=O)(=O)c2ccc3c(c2)n(C)c(=O)c(=O)n3C)c1 | 1% | -5% | -9% | -4% | nt | 3%
CCOC(=O)c1c(Nc2cccc(C)c2)nnc(-c2ccccc2)c1-c1ccccc1 | 16µM* | -6% | -13% | ? | nt | nt
Cn1c(=O)oc2cc(S(=O)(=O)NC(CC(=O)O)c3cccc(Br)c3)ccc21 (stereo unspecified) | 10% | 8% | -4% | 29% | nt | 3%
Cc1cccc(NC(=O)CSc2nc(C3CCCC3)nc3c2c(=O)n(C)c(=O)n3C)c1C | -7% | -2% | 0% | -14% | nt | 0%
O=C(O)c1cccc(Cl)c1Cl | nt | nt | nt | nt | nt | 6%
Cc1ccc(Cl)cc1NC(=S)N/N=C/c1cccc2ccccc12 | 4.6µM* | 20% | -1% | 2.9µM* | -14% | 7%
c1nc(NCC2(N3CCOCC3)CCCCC2)c2ccsc2n1 | 18µM* | 10% | -2% | 12µM* | -8% | 2%

Screening data from PubChem BioAssay.
